Among all 390,000 compounds or so, about 4,700 (1.2%) were called active. Roughly 4% stayed inconclusive and do not appear here. The call rests on the fitted dose curve; in most records, active means well fitted inhibition curve with a large enough effect; inconclusive means small, poorly fitted or top-dose-only effect, or another doubt; inactive means no such curve, though single readings can be large or run the other way. The list comes from a sample in which actives are over-represented; it also holds similar structures and randomly drawn compounds. A call without a number means that no potency is given here.
Potency means the concentration at half of the fitted maximal effect.

The target in this experiment is DNA polymerase eta (Homo sapiens) (UniProt Q9Y253). Nature of the experiment: qHTS for Inhibitors of Polymerase Eta. The note with it: recombinant Pol eta, fluorescent DNA replication assay; series mostly up to 114 µM. The essentials: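 Pol eta at 10 nM preincubated with compounds 15 min at room temperature; reaction started with fluorescent substrate (50 nM final) and read kinetically at 0 and 10 min.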
DNA polymerase eta (Homo sapiens), sequence (Q9Y253 whole entry, looked up): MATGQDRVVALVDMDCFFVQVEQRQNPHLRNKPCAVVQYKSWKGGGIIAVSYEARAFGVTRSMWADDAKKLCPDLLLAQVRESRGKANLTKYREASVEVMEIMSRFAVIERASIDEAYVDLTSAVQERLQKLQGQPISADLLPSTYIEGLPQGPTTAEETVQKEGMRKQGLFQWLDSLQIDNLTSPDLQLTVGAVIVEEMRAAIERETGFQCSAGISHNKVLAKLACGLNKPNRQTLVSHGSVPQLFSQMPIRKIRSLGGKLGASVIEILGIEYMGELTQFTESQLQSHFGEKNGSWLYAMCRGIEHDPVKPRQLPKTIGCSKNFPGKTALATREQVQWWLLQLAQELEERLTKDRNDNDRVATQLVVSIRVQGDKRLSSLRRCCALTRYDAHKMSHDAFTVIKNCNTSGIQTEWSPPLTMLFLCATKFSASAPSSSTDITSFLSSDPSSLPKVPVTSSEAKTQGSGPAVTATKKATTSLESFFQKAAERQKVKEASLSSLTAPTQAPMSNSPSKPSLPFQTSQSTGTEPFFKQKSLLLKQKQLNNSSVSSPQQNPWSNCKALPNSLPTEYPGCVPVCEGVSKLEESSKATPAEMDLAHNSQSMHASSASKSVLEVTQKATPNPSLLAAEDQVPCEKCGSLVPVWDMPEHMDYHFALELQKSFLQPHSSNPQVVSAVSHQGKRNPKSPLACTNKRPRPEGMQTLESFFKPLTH
On the technique in general: In qHTS, concentration-response curves come from the screen itself.
As for `CC(=O)c1ccc(NC(=O)COc2ccccc2-c2nc(-c3ccccc3)no2)cc1`, the Potency entry was “inactive”.
The result for `CCCCn1c(=N)c(S(=O)(=O)c2ccccc2)cc2c(=O)n3cccc(C)c3nc21` reads “inactive”; that for `CCOC(=O)c1c(S(=O)(=O)N2CCCC(C(=O)NCc3cccc(C)c3)C2)c(C)n(C)c1C` (configuration not stated), “inactive”.
The result for `CCOc1ccc(NC(=O)CCC(=O)N2CC(C)Oc3ccc(C)cc32)cc1` (configuration not stated) reads “inactive”; that for `Cc1ccc(C)c(NC(=O)CSC2=Nc3ccccc3N=C(c3ccc(F)cc3)C2)c1`, “inactive”.
The result for `Cc1ccc(-n2ncc3c(NCCCn4ccnc4)ncnc32)cc1Cl` reads “inactive”; that for `O=C(O)C1=C(C(=O)O)C2CCC1C2`, 17.8 µM (active).
For `Cn1nnnc1SCc1cc(=O)[nH]c2ccccc12`, the Potency result was “inactive”.
The result for `COc1cccc(N2CC(NC(=O)/C=C\c3ccccc3)CC2=O)c1` (configuration not stated) reads “inactive”.
The result for `Cc1ccc(Cl)cc1-n1ncc2c(N3CCC(C(N)=O)CC3)ncnc21` reads “inactive”.
The result for `Cc1ccc2nc(N3C(=O)C(O)=C(C(=O)c4ccco4)C3c3cccc(O)c3)sc2c1` (configuration not stated) reads 50.1 µM (active).
For `CCOC(=O)c1c(NC(=O)/C(C#N)=C/c2ccccc2)sc2c1CCC2`, the Potency entry is “inactive”.
The result for `CCC(=O)N1c2ccc(S(=O)(=O)NCc3ccco3)cc2CC1C` (configuration not stated) reads 56.2 µM (active); that for `CN(Cc1ccccc1)C(=O)c1cn(C)c2ccc(S(=O)(=O)N3CCCCC3)cc2c1=O`, “inactive”; that for `COc1cccc(-c2cc(C(=O)Nc3ccc(C)cc3)[nH]n2)c1`, “inactive”.
The result for `CCC(=O)N1CCc2cc(CNS(=O)(=O)c3ccc(Br)s3)ccc21` reads “inactive”.
The result for `CCc1nn(CC(=O)N2CCN(CC)CC2)c(=O)c2cccn12` reads “inactive”.
`O=C(CSc1ncc(S(=O)(=O)c2ccc(Br)cc2)c(=O)[nH]1)Nc1ccc2c(c1)OCCO2`: the Potency result is “inactive”.
The result for `CCOc1ccc(N(C)S(=O)(=O)c2cc(-c3cnc(C)o3)ccc2OC)cc1` reads “inactive”; that for `CCCCN(CCCNC(=O)c1cc(Nc2ccccc2OC)nc2ccccc12)c1ccccc1`, “inactive”.
The result for `CCc1nn(CC(=O)NCC(C)c2ccccc2)c(=O)c2cc3occc3n12` (configuration not stated) reads “inactive”; that for `CCS(=O)(=O)C1=NSC2=NC(=O)/C(=C\c3ccc(OS(=O)(=O)c4ccccc4)cc3)C(=N)N21`, 20 µM (active); that for `Cc1ccc(C)c(Cn2c(C(=O)O)c(CNCc3cccs3)c3ccccc32)c1`, “inactive”.
The result for `CCOC(=O)C1=C(C)OC(N)=C(C#N)C1c1cncc(-c2ccc(F)cc2)c1` (configuration not stated) reads “inactive”.
As to `COCCN(Cc1ccco1)C(=O)Cn1ncc2c([nH]c3ccccc32)c1=O`, the Potency entry was “inactive”.
For `C=CCNC(=S)N1CCN(CCN=Cc2c(C)[nH]n(-c3ccc([N+](=O)[O-])cc3)c2=O)CC1`, the Potency result was “inactive”.
Take `Cc1ccc(O)c(NC(=O)CCS(=O)(=O)c2nc(-c3ccc4c(c3)OCO4)cc(C(F)(F)F)n2)c1`: the Potency result was “inactive”.
The result for `Cc1cc(C)cc(Oc2c(C(F)(F)F)oc3cc(OCC(=O)O)ccc3c2=O)c1` reads 35.5 µM (active); that for `Cc1ccc(S(=O)(=O)N2CCCC2C(=O)OCc2nc3sc(C)c(C)c3c(=O)[nH]2)cc1` (configuration not stated), “inactive”.
For the compound `Cc1cc(C(=O)CC#N)c(C)n1-c1c(C)n(C)n(-c2ccccc2)c1=O`, the Potency entry was “inactive”.
The result for `O=C(CSc1nc2ccccc2c(=O)[nH]1)Nc1nc(-c2ccc(Br)cc2)cs1` reads 5.01 µM (active); that for `Cc1cccc(C)c1-n1ncc(C(=O)NCCCN2CCCCC2)c1C1CCN(C(=O)OC(C)(C)C)CC1`, “inactive”; that for `CCCCc1nn2c(=O)cc(COC(=O)c3ccccc3NC(=O)C(C)(C)C)nc2s1`, “inactive”.
The result for `COC(=O)c1ccc(NC(=O)c2cccc3c2C(=O)N(C2CCCCC2)C3)cc1` reads “inactive”; that for `Cc1ccc(-n2c(=O)c3cccnc3n2CC(=O)Nc2ccccc2C(F)(F)F)cc1C`, “inactive”; that for `COc1cc(/C=C2/C(=O)NN(c3ccc(F)cc3)C2=O)cc([N+](=O)[O-])c1O`, 44.7 µM (active).
The result for `O=C(CSc1nc(=O)[nH]c2c1CCCC2)Nc1cc(C(F)(F)F)ccc1Cl` reads “inactive”; that for `COc1ccc(C)cc1NC(=O)CN1c2cccc3cccc(c23)S1(=O)=O`, “inactive”.
Regarding `Cc1ccc2c(c1)-c1c(cnn1CC(=O)Nc1ccccc1C#N)CO2`, the Potency result is “inactive”.
The result for `O=C(c1cc2c(s1)CCC2)N1CCN(c2ccccc2)CC1` reads 10 µM (active); that for `COCCNC(=O)CSc1c(C)cnc2c1c(=O)n(C)c(=O)n2C`, “inactive”; that for `CCc1nnc(NC(=O)CSc2nnc(COc3ccc(C#N)cc3)n2-c2ccccc2)s1`, “inactive”.
The result for `CCc1nnc(NC(=O)CCC(=O)NCc2ccccc2OC)s1` reads “inactive”.
The result for `Cc1ccc(-c2cc(N)n(Cc3cccc(Cl)c3)n2)cc1` reads “inactive”; that for `CCOCCc1c(O)nc(SCC(=O)NCc2ccco2)[nH]c1=O`, 15.8 µM (active); that for `COc1cccc2c1cc1c(=O)n(CC(=O)N3CCN(c4ccccc4)CC3)nc(C)n12`, “inactive”.
On to `COc1ccc(N2CCN(Cc3nc4c(c(=O)[nH]c(=O)n4C)n3Cc3ccc(Cl)cc3)CC2)cc1`, for which the Potency result is “inactive”.
Turning to `CCCOc1cccc(C(=O)Nc2cccc(NC(=O)c3ccc(C(C)(C)C)cc3)c2)c1`, the Potency entry was “inactive”.
The result for `O=C(NCCCO)C(=O)Nc1c2c(nn1-c1ccccc1)CSC2` reads “inactive”; that for `CCN(CC)S(=O)(=O)c1cc(C(=O)Nc2ccccn2)ccc1C`, “inactive”.
As to `Fc1ccccc1Oc1ncnc2c1oc1ccccc12`, the Potency entry was “inactive”.
The result for `COc1ccc(OC)c(NC(=O)c2ccc3c(c2)C(=O)N(c2ccc(OC(C)=O)cc2)C3=O)c1` reads “inactive”.
The result for `COc1cccc(Cn2c(CNS(=O)(=O)c3ccc(Cl)s3)nc3cccnc32)c1` reads “inactive”; that for `CCOC(=O)c1c(C)[nH]c(CCC(=O)NCCCN2CCN(c3cc(C)ccc3C)CC2)c1C`, “inactive”; that for `Cc1ccc2onc(CC(=O)N3CCN(c4ccc(Cl)cc4)CC3)c2c1`, “inactive”.
The result for `Cc1ccc(N2CC(c3nnc(Cc4ccccc4Cl)o3)CC2=O)cc1` (configuration not stated) reads “inactive”; that for `CCOC(CNC(=O)C1CCN(S(=O)(=O)c2ccc3nc4c(c(C(=O)O)c3c2)CC(C)CC4)CC1)OCC` (configuration not stated), 31.6 µM (active); that for `Cc1ccccc1NC(=O)c1cc2c([nH]c1=O)CC(C)(C)CC2=O`, “inactive”.
For the compound `COc1ccc(Cl)cc1-n1c(CCC(=O)O)ccc1-c1ccc(C)cc1`, the Potency result was “inactive”.
The result for `CCOC(=O)C1=C(c2ccc(OC)cc2)C(=O)c2ccccc2C1=O` reads 89.1 µM (active).
The result for `NC(=O)CCN1CCN(S(=O)(=O)/C=C/c2ccccc2)CC1` reads “inactive”.
The result for `Cc1ccc(OCC(=O)Nc2ccccc2C(=O)NC2CC2)cc1C` reads “inactive”.

(Values after PubChem BioAssay AID588591 (National Center for Advancing Translational Sciences (NCATS), 2011).)
